# From the supplement of paper PMC10849652
# About 7,900 targets were measured; listed, in parts, are those with a hit and a random draw of the rest. About 0.6% of all pairs of compound and target were hits. Values without a mark were called inactive.
# Compound: CN1CCN(c2nc(C3=C(c4c[nH]c5ccccc45)C(=O)NC3=O)c3ccccc3n2)CC1 [sotrastaurin]
# Test: log2 fold change, soluble protein after heating vs DMSO (PISA); higher = thermal stabilisation; K562 cells, 10 uM, 30 min; active = over 0.2 and 3.5 SD of the protein, either way, in both replicates (recomputed)
# Outline: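 K562 cells at 2×10^6 cells/mL were treated for 30 min with 10 μM compound, and aliquots were heated for 3 min over 48°C-58°C before pooling. Extraction used PBS with 0.5% NP-40 at 4°C, and soluble protein was the supernatant after 21,000xg for 90 min, measured by TMTpro 16plex LC-MS/MS with channel sums equalised. Thermal stability values, relative to control samples and from duplicates, are log2 fold changes.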
# UniProt Q9NRS6, sequence (Q9NRS6 whole entry, looked up): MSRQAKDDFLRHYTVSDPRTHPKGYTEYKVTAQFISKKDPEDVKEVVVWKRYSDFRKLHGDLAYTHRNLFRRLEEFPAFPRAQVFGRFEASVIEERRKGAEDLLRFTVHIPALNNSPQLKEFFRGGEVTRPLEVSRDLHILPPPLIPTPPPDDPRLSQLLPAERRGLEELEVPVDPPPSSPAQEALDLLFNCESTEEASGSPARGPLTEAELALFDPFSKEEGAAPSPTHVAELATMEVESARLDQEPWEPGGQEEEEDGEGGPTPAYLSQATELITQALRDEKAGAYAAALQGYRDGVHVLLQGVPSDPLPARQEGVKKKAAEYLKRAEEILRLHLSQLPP
# UniProt Q969G3, sequence (Q969G3 whole entry, looked up): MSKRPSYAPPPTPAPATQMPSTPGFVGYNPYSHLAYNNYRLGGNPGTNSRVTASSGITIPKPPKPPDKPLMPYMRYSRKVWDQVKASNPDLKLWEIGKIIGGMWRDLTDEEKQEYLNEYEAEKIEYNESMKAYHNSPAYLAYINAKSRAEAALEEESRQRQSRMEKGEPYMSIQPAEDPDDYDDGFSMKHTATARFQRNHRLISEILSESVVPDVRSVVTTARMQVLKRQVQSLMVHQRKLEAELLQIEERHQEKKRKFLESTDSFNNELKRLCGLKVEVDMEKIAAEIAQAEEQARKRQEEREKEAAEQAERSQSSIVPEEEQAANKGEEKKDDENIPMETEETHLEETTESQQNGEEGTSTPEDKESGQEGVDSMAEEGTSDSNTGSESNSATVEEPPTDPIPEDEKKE
# UniProt Q9BYN0, sequence (Q9BYN0 whole entry, looked up): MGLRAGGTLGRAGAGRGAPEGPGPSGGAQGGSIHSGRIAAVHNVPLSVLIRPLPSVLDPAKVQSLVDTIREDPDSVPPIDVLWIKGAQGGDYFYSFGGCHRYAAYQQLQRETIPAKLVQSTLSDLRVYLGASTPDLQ
# UniProt P12931, sequence (P12931 whole entry, looked up): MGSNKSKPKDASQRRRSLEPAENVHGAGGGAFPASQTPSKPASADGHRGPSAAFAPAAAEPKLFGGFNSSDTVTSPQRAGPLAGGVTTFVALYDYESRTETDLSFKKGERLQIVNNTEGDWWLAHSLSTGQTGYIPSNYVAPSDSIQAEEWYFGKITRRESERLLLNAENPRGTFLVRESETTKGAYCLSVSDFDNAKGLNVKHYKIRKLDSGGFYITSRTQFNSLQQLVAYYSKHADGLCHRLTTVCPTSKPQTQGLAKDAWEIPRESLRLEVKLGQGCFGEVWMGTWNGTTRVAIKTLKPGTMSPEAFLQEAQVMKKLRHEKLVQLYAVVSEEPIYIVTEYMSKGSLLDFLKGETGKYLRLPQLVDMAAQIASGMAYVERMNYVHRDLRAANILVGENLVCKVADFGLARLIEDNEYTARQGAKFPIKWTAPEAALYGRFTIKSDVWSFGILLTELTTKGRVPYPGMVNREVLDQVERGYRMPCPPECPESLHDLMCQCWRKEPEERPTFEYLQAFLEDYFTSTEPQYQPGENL
# UniProt Q5VWP2, sequence (Q5VWP2 whole entry, looked up): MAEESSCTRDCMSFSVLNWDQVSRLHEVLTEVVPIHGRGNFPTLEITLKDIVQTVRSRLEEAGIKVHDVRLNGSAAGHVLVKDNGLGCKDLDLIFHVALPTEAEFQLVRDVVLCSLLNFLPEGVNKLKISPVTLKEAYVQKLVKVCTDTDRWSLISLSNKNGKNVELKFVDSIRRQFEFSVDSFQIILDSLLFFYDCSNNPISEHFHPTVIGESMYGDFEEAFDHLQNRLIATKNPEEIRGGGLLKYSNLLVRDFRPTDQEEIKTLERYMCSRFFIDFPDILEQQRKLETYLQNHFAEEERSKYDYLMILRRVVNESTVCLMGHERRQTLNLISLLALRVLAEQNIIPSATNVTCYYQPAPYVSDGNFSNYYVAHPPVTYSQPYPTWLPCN
# UniProt Q9UHD2, sequence (Q9UHD2 whole entry, looked up): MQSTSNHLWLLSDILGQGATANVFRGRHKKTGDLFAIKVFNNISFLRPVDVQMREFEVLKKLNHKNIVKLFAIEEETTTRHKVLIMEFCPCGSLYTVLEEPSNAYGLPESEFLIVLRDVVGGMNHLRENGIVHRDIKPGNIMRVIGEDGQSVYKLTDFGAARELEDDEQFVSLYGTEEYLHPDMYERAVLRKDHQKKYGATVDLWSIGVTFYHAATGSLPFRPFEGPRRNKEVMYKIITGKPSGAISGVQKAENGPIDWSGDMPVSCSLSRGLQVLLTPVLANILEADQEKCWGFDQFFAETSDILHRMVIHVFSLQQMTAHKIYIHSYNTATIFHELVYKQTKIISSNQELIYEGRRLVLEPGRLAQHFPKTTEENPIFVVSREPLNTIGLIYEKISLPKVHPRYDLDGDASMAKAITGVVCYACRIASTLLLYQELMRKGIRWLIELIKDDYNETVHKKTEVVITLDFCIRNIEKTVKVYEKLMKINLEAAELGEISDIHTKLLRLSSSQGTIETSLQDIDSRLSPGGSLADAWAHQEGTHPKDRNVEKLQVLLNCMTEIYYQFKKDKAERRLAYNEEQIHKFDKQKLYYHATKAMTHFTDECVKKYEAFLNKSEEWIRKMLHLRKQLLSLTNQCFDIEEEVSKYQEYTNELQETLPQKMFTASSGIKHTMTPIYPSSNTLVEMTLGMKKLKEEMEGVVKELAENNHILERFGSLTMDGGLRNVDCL
# UniProt Q8N5G0, sequence (Q8N5G0 whole entry, looked up): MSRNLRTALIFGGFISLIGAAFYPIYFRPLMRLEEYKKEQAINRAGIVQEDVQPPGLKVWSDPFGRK
# UniProt Q8N357, sequence (Q8N357 whole entry, looked up): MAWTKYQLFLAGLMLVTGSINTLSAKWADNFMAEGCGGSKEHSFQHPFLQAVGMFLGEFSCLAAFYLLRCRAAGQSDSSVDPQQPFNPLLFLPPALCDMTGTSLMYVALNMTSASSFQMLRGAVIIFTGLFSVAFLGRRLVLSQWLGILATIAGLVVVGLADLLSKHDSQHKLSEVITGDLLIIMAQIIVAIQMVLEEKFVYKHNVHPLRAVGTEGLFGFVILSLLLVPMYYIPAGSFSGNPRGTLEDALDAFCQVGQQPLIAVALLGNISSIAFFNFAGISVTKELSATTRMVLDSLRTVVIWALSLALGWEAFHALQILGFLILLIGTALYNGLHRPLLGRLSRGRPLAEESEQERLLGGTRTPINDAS
# UniProt Q15005, sequence (Q15005 whole entry, looked up): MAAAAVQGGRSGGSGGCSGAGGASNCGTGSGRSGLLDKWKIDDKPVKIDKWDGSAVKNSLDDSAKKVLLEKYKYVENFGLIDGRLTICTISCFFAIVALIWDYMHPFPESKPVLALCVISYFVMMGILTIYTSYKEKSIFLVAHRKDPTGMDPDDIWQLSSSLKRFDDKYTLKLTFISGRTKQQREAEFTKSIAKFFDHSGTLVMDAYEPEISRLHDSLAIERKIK
# UniProt Q8TC07, sequence (Q8TC07 whole entry, looked up): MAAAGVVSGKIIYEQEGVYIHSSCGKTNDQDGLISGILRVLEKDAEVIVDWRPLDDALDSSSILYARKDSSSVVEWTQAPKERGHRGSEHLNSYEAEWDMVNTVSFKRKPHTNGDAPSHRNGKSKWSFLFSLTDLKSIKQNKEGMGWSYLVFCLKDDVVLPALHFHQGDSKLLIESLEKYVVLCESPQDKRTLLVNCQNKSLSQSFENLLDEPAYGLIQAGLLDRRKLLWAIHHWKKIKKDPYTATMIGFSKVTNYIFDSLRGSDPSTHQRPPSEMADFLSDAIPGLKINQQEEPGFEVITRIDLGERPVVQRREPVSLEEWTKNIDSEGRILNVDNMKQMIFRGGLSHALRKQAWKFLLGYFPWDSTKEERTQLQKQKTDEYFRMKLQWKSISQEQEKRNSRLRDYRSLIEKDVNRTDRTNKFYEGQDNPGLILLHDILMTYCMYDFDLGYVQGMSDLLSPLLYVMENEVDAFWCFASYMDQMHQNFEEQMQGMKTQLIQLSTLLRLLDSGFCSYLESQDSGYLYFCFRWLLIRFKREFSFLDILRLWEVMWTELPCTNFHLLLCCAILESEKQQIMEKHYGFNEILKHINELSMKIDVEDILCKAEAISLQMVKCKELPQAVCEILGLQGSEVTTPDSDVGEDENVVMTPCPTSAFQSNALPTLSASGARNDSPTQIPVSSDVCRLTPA
# UniProt Q9BZD2, sequence (Q9BZD2 whole entry, looked up): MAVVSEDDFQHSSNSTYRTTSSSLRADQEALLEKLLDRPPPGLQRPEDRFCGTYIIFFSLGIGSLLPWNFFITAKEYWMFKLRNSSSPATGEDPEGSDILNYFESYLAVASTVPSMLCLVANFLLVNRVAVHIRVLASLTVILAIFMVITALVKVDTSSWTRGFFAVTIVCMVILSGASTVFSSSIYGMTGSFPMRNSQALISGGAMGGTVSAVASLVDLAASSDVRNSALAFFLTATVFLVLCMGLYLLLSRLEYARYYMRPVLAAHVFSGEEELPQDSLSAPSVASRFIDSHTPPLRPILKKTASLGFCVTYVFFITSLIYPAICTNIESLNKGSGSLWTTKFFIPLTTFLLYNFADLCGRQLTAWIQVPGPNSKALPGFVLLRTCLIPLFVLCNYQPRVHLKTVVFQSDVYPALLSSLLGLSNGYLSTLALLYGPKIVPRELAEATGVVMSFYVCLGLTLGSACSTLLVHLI
# UniProt Q96BZ9, sequence (Q96BZ9 whole entry, looked up): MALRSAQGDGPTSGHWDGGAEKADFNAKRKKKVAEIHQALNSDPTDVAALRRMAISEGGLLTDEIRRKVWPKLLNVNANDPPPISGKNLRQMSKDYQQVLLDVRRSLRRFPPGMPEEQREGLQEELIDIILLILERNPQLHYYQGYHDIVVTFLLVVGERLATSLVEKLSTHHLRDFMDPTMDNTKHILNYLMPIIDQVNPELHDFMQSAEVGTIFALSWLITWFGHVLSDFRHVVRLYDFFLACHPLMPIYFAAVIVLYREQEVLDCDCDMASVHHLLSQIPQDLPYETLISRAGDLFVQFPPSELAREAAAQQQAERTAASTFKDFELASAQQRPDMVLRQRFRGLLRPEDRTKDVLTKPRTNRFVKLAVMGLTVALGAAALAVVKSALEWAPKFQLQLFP
row,Target,log2 fold change
1,SYNE2 isoform 2 (UniProt Q8WXH0),-0.005
2,TBK1 (UniProt Q9UHD2),-0.063
3,TANGO6 (UniProt Q9C0B7),-0.135
4,SLC38A7 (UniProt Q9NVC3),0.152
5,TENT5C (UniProt Q5VWP2),0.035
6,SRXN1 (UniProt Q9BYN0),0.019
7,SLC29A3 (UniProt Q9BZD2),0.056
8,SMARCE1 (UniProt Q969G3),-0.204
9,SRC isoform 2 (UniProt P12931),-0.167
10,SRFBP1 (UniProt Q8NEF9),-0.01
11,SLC39A11 (UniProt Q8N1S5),0.127
12,TBC1D15 isoform 3 (UniProt Q8TC07),-0.117
13,TM7SF3 (UniProt Q9NS93),0.035
14,SNX15 (UniProt Q9NRS6),-0.048
15,SPPL2B (UniProt Q8TCT7),0.074
16,SMIM20 isoform 2 (UniProt Q8N5G0),0.056
17,SRSF9 (UniProt Q13242),-0.015
18,SLC35F6 (UniProt Q8N357),-0.071
19,TBC1D20 isoform 3 (UniProt Q96BZ9),0.053
20,TEX264 (UniProt Q9Y6I9),-0.027
21,SPCS2 (UniProt Q15005),-0.054
22,TJP1 (UniProt Q07157),-0.064
